Data as given in PubChem BioAssay AID1159580 (chemical genetic matrix, 2015).
About 2,000 (36%) of roughly 5,500 compounds were called active. Another 18% or so got no clear call; they are omitted. Rule as the data show it: active = normalized growth mostly below about 0.91 (no sharp cut-off); inconclusive = no clear call, values can overlap the other calls; inactive = mostly above about 0.92. Some of the results follow.

Assay: chemical genetic growth profiling, strain panel (AID 1159580);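 also: tested at 20 µM; growth read once vehicle control cultures reached saturation at 30 °C; 1 = growth at the plate median or of vehicle wells; lower values mean less growth of the strain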
Conditions: S. cerevisiae deletion strains, growth OD
[1] = locus YDR150W, strain NUM1, stronger effect = lower value
[2] = locus YGR078C, strain PAC10, stronger effect = lower value
[3] = locus YJR075W, strain HOC1, stronger effect = lower value
[4] = locus YMR263W, strain SAP30, stronger effect = lower value

Measured: normalized growth

OC[C@H]1O[C@@H](n2cnc3c(NCCc4ccccc4)ncnc32)C(O)[C@H]1O (some centres undefined)
inactive: locus YAL040C, strain CLN3, stronger effect = lower value 0.979 | locus YCL061C, strain MRC1 (second series), stronger effect = lower value 0.999 | [1] 0.993 | locus YDR363W, strain ESC2, stronger effect = lower value 0.954 | locus YER002W, strain NOP16, stronger effect = lower value 1.02 | [2] 0.996 | [3] 0.993 | [4] 0.998 | locus YMR307W, strain GAS1, stronger effect = lower value 0.997 | locus YNL128W, strain TEP1, stronger effect = lower value 0.989 | locus YNL175C, strain NOP13, stronger effect = lower value 0.991 | locus YNL197C, strain WHI3, stronger effect = lower value 0.991 | locus YNL224C, strain SQS1, stronger effect = lower value 1.01 | locus YOR083W, strain WHI5 (second series), stronger effect = lower value 0.997

Cc1cc(C)c(I)c(C)c1
inactive: locus YAL013W, strain DEP1, stronger effect = lower value 1 | locus YBR229C, strain ROT2, stronger effect = lower value 1.02 | locus YDL101C, strain DUN1, stronger effect = lower value 0.987 | [1] 0.984 | locus YEL061C, strain CIN8, stronger effect = lower value 1.05 | [2] 0.995 | locus YHR030C, strain SLT2, stronger effect = lower value 1.12 | locus YHR087W, strain rtc3, stronger effect = lower value 1.09 | locus YJR043C, strain POL32, stronger effect = lower value 1.01 | [3] 1.02 | locus YKL190W, strain CNB1, stronger effect = lower value 0.99 | locus YLR039C, strain RIC1, stronger effect = lower value 1.05 | locus YLR058C, strain SHM2 (second series), stronger effect = lower value 1.02 | locus YLR085C, strain ARP6, stronger effect = lower value 1.01 | locus YLR262C, strain YPT6, stronger effect = lower value 1.05 | locus YML094W, strain GIM5, stronger effect = lower value 1.02 | locus YMR219W, strain ESC1, stronger effect = lower value 1.01 | [4] 1.02 | locus YNL153C, strain GIM3, stronger effect = lower value 0.999 | locus YNL298W, strain CLA4 (second series), stronger effect = lower value 1.04 | locus YNL322C, strain KRE1, stronger effect = lower value 1 | locus YNR030W, strain Alg12, stronger effect = lower value 1.03 | locus YPL055C, strain LGE1, stronger effect = lower value 1.02 | locus YPL241C, strain CIN2, stronger effect = lower value 1.02 | locus YPR135W, strain CTF4, stronger effect = lower value 0.963
